Source: PubChem (National Center for Advancing Translational Sciences (NCATS))
Only some compounds are listed: those with a hit (about 3.7% of all), similar ones and a draw of the others.
HepG2 viability = kills HepG2 cells in TGF-b inhibitor counter-screen. hit rate 0.76% among 410,000. HepG2 CAGA-GFP viability, ATP luminescence, 18 h. Potency, µM (highest dose often 46.1 µM), inactives show at the top dose activity change, negative = cytotoxicity, usual class: cytotoxic
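HepG2 CAGA-GFP cells (1000/well, DMEM with 1% FBS) received compound, then TGF-beta at 500 pg/mL final, and were incubated 18 hours at 37 degrees C. Viability was read by CellTiter-Glo luminescence. Media-only wells were set as complete cell-killing and DMSO as no toxicity.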
GLP1R ag = activates the human GLP-1 receptor. AID 624172. hit rate 0.007% among 380,000. HEK293 GLP-1R CRE-luciferase, luminescence, 4-6 h; cells express a hypersensitive GLP-1R form. Potency, µM (doses to about 45.6 µM), without a hit: at the highest dose activation, actives largely listed as activators. P43220; further: % of control where 0% means no effect
Target sequence (P43220 whole entry, looked up): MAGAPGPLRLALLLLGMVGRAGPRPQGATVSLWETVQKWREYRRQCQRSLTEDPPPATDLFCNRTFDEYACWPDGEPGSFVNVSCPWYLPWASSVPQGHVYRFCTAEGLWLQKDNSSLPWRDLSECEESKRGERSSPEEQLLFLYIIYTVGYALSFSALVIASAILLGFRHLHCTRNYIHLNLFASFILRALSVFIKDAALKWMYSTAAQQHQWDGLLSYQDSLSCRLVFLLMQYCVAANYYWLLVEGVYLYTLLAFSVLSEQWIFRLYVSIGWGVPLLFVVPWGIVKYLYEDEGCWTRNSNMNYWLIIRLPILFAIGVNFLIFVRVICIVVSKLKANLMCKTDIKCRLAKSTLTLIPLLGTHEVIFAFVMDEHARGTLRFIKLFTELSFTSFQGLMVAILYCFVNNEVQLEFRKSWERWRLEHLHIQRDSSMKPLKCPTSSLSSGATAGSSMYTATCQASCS
S2 tox = reduces viability in counter-screen for ATXN expression inhibitors; AID 651635; hit rate 0.49% among 400,000; Potency, µM (top dose mostly 56.7 µM), hits mostly cytotoxic; S2 cells (HEK-293 line with an ATXN2-luciferase reporter) viability, CellTiter-Fluor protease fluorescence, 24 h; further: nearly all actives have a fitted effect of over 40% in size
TGFb inhibitor = inhibitors of TGF-b signaling; hit rate 1.2% among 410,000; Potency, µM (series often up to 46.1 µM), inactives show at the highest dose activity, negative = inhibition, usual class: inhibitors; HepG2 CAGA-GFP TGF-b/SMAD3 reporter, GFP fluorescence, 18 h; TGF-beta stimulated, 500 pg/mL final; further: on the % scale 0 is the no-effect control and ±100 the full control effect; nearly all actives have a fitted effect of over 65% in size
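HEPG2 CAGA-GFP, 1000 cells/well; 2 h settle, 37 C; cpd via pin tool; TGF-b 500 pg/mL final; 18 h, 37 C; GFP imaging ex488/em500-530; %Activity normalised to -TGF-b and +DMSO controls; CRC fit, curve class.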
GLP1R inv ag = acts as inverse agonist at human GLP-1 receptor. P43220. HEK293 GLP-1R CRE-luciferase, luminescence, 24 h; GLP-1R form is constitutively active. Potency, µM (series often up to 38.3 µM), without a hit: at the top dose activity change, negative = inhibition, usual class: inhibitors. hit rate 1.6% among 410,000; further: on the % scale 0 is the no-effect control and ±100 the full control effect; nearly all actives have a fitted effect of over 55% in size
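Constitutively active GLP-1R drives a cAMP-responsive luciferase in stably transfected HEK293 cells; test compounds are added after overnight (12 h) attachment and left 24 hr, and signal loss in luminescence marks inhibition.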
ATXN2 expr inh = ATXN2 expression inhibition | Potency, µM (top dose mostly 57 µM), for inactives: at the highest dose activity change, negative = inhibition, actives largely listed as inhibitors | hit rate 0.72% among 360,000 | AID 1745845 | HEK-293 ATXN2-luciferase reporter, luminescence, 24 h; further: on the % scale 0 is the no-effect control and ±100 the full control effect; nearly all actives have a fitted effect of over 55% in size
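ATXN2-luciferase reporter cells (luciferase flanked by upstream and downstream ATXN2 gene portions) were treated 24 h at 37 °C with compounds at up to 57 uM. SteadyGlo luminescence gave expression; GF-AFC fluorescence gave viability.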
* marks the source's active call; other numbers are inactive results; i = inactive; ? = inconclusive; . = not tested or not shown; ! = a repeat was not active; [ ] = remark or other dose. The call rests on the fitted dose curve; in most records, active means well fitted curve in the direction sought with a large enough effect; inconclusive means small, poorly fitted or top-dose-only effect, or another doubt; inactive means no such curve, though single readings can be large; an effect the other way counts as inactive or inconclusive. Potency means the concentration at half of the fitted maximal effect.

SMILES	HepG2 viability	GLP1R ag	S2 tox	TGFb inhibitor	GLP1R inv ag	ATXN2 expr inh
C[C@H](CO)N1C[C@H](C)[C@H](CN(C)C)Oc2ccc(NS(=O)(=O)c3ccc(F)cc3)cc2CC1=O	0.2%	3.9%	i	1.4%	13.3%	2.3%
C[n+]1ccc(/C=C/c2ccc([N+](C)(C)C)cc2)c2ccccc21	-69.0%	.	.	4.47µM*	.	.
CCC(C(=O)NCCC(C)C)n1ccc2cc(S(=O)(=O)N3CCCCC3)ccc21 (stereo not drawn)	-20.0%	1.5%	i	?	7.94µM*	-8.0%
O=C(ONc1ccc(N=NC(=O)c2ccccc2O)cc1)c1ccccc1	-24.3%	8.1%	1.26µM*	-10.8%	?	-16.6%
Cc1ccc2[nH]c3c(=O)n(CC(=O)N(CCN(C)C)Cc4ccccc4)ncc3c2c1	-72.1%	.	i	11.2µM*	-12.4%	0.0%
CCCCN1C(=O)c2[nH]nc(-c3ccccc3O)c2C1c1ccc(OCc2ccccc2)cc1 (stereo not drawn)	-69.6%	.	.	3.55µM*	?	.
COc1ccc(C(=O)NN(C)c2nc(-c3ccccc3)nnc2C(F)(F)F)cc1	0.5%	4.7%	i	15.0%	-3.5%	-13.3%
Cc1nn(CC(O)Cn2c3c(c4ccccc42)CCN(C)C3=O)c(C)c1Br (stereo not drawn)	-23.8%	3.4%	i	-26.4%	?	-8.0%
CCOC(=O)c1ccc(N2N=C(C)/C(=C/C=C/c3ccco3)C2=O)cc1	-19.0%	-13.3%	?	0.0%	9.6%	-7.2%
CC(C)Cc1ccc(S(=O)(=O)N2CCN(Cc3noc(CCC(=O)N4CCCCC4)n3)CC2)cc1	-25.8%	.	.	11.2µM*	-29.1%	.
O=C1c2ccccc2C(=O)c2cc(S(=O)(=O)Nc3ccccc3)ccc21	-104.4%	18.0%	i	20µM*	-10.7%	-20.1%
C[C@H]1CCC[C@]2(C)C[C@H]3OC(=O)C(CN4CCCCCC4)[C@H]3C=C12 (stereo partly drawn)	-106.5%	-6.9%	.	?	11.2µM*	?
O=C(N/N=C/c1cc(Cl)ccc1O)c1cccnc1	-22.4%	7.5%	i	-2.2%	?	?
CCN(CC)CCNC(CC(=O)Nc1ccc(Cl)cc1Cl)C(=O)O (stereo not drawn)	-19.0%	-16.7%	i	-4.2%	-2.9%	-0.1%
O=C(CCCOc1ccccc1)N1CCCCC1	-3.2%	-20.7%	i	18.8%	?	11.2µM*
Cc1nc(C)c(C(=O)N2CCc3c(cnc(C)c3CNC(=O)c3cncs3)C2)s1	.	.	i	.	.	.
O=C(CSc1ncc(-c2ccc(F)cc2)n1Cc1ccco1)Nc1ccc2c(c1)OCO2	-31.1%	7.2%	?	?	?	6.4%
CCOc1cc(C(=O)Nc2ccc(-c3nc4ccccc4s3)cc2Cl)cc(OCC)c1OCC	3.1%	.	i	21.8%	-6.0%	37.2%
O=C(c1cnn2c1NC(=C1CC1)C=C2C(F)F)N1CCc2ccccc21	-39.3%	.	.	-16.9%	.	.
Cc1ccc(NC(=O)Cc2coc3ccc(C(C)C)cc23)cc1Cl	-32.1%	.	?	11.2µM*	?	-8.4%
CS(=O)(=O)N1CCN(Cc2cc3nc(-c4cccc5[nH]ncc45)nc(N4CCOCC4)c3s2)CC1	-8.1%[92.2 µM]	.	.	-29.2%[92.2 µM]	.	?
Cc1ccc(NC(=O)C2CC(=O)N(c3ccc4c5c(cccc35)CC4)C2)cc1 (stereo not drawn)	-5.2%	-4.8%	i	-13.4%	10µM*	-6.9%
Cc1ccc(-c2cn(-c3cccc(Cl)c3)c(S(=O)(=O)CC(=O)Nc3cccc(C)c3)n2)cc1	-27.8%	.	?	?	8.91µM*	-18.1%
CCn1nc(C)cc1C(=O)N1CCc2c([nH]c3ccccc23)C1c1cc(F)ccc1F (stereo not drawn)	5.7%	16.7%	i	-12.7%	10µM*	26.8%
CC(C)c1ncc([N+](=O)[O-])n1C	.	-1.6%	.	.	.	.
SMILES	HepG2 viability	GLP1R ag	S2 tox	TGFb inhibitor	GLP1R inv ag	ATXN2 expr inh
O=C(COC(=O)c1cccc(S(=O)(=O)N2CCCCCC2)c1)Nc1ccccc1C(F)(F)F	0.0%	6.3%	i	11.7%	-18.1%	-4.3%
N#CCCN(C(=O)CCl)c1cccc(Cl)c1	-104.1%	-5.5%	.	?	2.24µM*	?
Cc1ccc(Cc2c(C3CCCCC3)nc3ccc(C)cn23)cc1	-55.6%	-3.2%	12.6µM*	?	?	15.8µM*
CC1(C)CN(c2ccccc2)N(C(=O)c2ccc(F)cc2)C1=O	-6.8%	-12.0%	i	-0.5%	0.0%	-17.1%
Cc1c(Cl)cccc1NS(=O)(=O)c1ccccc1	-10.6%	9.7%	i	-5.4%	10µM*	-6.5%
COc1cc2nc(SCc3ccc(C(F)(F)F)cc3)n(Cc3cccs3)c(=N)c2cc1OC	2.0%	-11.4%	.	-1.9%	5.8%	.
COc1ccccc1NC(=O)CSc1nnnn1-c1ccccc1OC	1.3%	6.0%	i	9.3%	-0.3%	-8.9%
CCN(CC)c1cc2c(cc1F)c(=O)c(S(=O)(=O)c1ccc(OC)cc1)cn2CC	-3.9%	.	.	3.1%	10.4%	.
Oc1cccc(-c2nc3ncccn3c2Nc2cccc(C(F)(F)F)c2)c1	-69.2%	-0.3%	?	12.6µM*	?	?
CCOc1ccc(C(=O)c2cn(Cc3ccc(Cl)cc3)c3cc(OC)c(OC)cc3c2=O)cc1	-27.5%	.	15.8µM*	?	-9.9%	-6.8%
CCCN1CCc2nc(N3CCN(c4ncccn4)CC3)ncc2C1	-2.5%	.	i	?	-0.8%	3.0%
CC1=C/C(=N\OS(=O)(=O)c2ccccc2)C(C)=CC1=O	11.2µM*	-14.5%	20µM*	10µM*	?	22.4µM*
CC1(C(=O)Nc2cccc3cccnc23)CCN1Cc1csc2ccccc12 (stereo not drawn)	-47.8%	19.9%	20µM*	?	?	0.0%
FC(F)(F)c1cccc(Cc2noc(CN3CCC(c4ccncc4)CC3)n2)c1	-33.5%	27.3%	i	?	2.51µM*	?
O=S(=O)(c1cccnc1)N1CCN(c2nc(-c3cccs3)nc3ccccc23)CC1	-45.8%	.	.	-20.2%	.	.
O=[N+]([O-])c1ccc(O)c(/C=N\N=C2c3ccccc3-c3ccccc32)c1	-38.0%	-22.7%	?	2.82µM*	-18.4%	22.4µM*
CS(=O)(=O)c1ccc(C(=O)OCC(=O)N2CC(=O)Nc3ccccc32)cc1[N+](=O)[O-]	2.0%	.	.	-0.4%	.	.
